In the supplement of paper PMC10338343:
± gives the standard deviation.

Tests used:
[1] = system: MILI (PIWIL2) piRISC loaded with piRNA #1 (26 nt); assay: pre-steady-state target cleavage rate (min^-1); guide: piRNA #1 5'p-UGAGGUAGUAGGUUGUAUAGUAUCCA; higher = faster piRNA-guided slicing of the target; details: auxiliary factor: 500 nM mouse GTSF1
Procedure, shortened: (§1)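 In Cleave-'n-Seq, a transcribed, DNA-blocked target RNA library (0.1 nM) was combined with 1 nM active affinity-purified piRISC bearing one synthetic guide, with or without 500 nM GTSF1 partner protein. Reactions ran in HEPES–potassium acetate buffer at 33 °C for 0–8 or 0–960 min. Uncleaved targets were sequenced and normalised to depth and to weakly complementary targets, three trials were pooled, and k3 was capped at 0.0001 min^-1. The pre-steady-state cleavage rate was obtained by fitting a burst-and-steady-state model.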

[2] = system: EfPiwi piRISC loaded with piRNA #1 (26 nt); assay: pre-steady-state target cleavage rate (min^-1); auxiliary factor: 500 nM Ephydatia muelleri Gtsf1; guide: piRNA #1 5'p-UGAGGUAGUAGGUUGUAUAGUAUCCA; MIWI and MILI are mouse PIWI proteins and EfPiwi is from a freshwater sponge; tags in brackets are library labels; higher = faster piRNA-guided slicing of the target
Procedure, shortened: as §1

GGAGAGGUUACUAUACAACCUACAACCUCA
pre-steady-state target cleavage rate [1]: 0.0663 ± 0.015 | pre-steady-state target cleavage rate [2]: 0.00313 ± 0.0018

GGAGACGAUACUAUACACCCUACUACCUCA
pre-steady-state target cleavage rate [1]: 0.081 ± 0.0091 | pre-steady-state target cleavage rate [2]: 0.011 ± 0.0045

GGAGACCUAACUAUACAACCUACUACCAGA
pre-steady-state target cleavage rate [1]: 0.124 ± 0.035 | pre-steady-state target cleavage rate [2]: 0.00445 ± 0.0031

GGAGACGAUACUAUACAUCCUACUACCACA
pre-steady-state target cleavage rate [1]: 0.334 ± 0.021 | pre-steady-state target cleavage rate [2]: 0.0049 ± 0.0017

GGAGACCAUACUUUACAACCUACUUCCUCA
pre-steady-state target cleavage rate [1]: 0.0695 ± 0.018 | pre-steady-state target cleavage rate [2]: 0.00404 ± 0.0039

GGAGUGGAUACUAUUCAUCCUACUACCUCA
pre-steady-state target cleavage rate [1]: 0.265 ± 0.016 | pre-steady-state target cleavage rate [2]: 0.0078 ± 0.0036

GGAGUGGAUACUAUACAACCUACUGCCUCA
pre-steady-state target cleavage rate [1]: 0.102 ± 0.0082 | pre-steady-state target cleavage rate [2]: 0.00835 ± 0.0028

GGAGACCAUACUAUACAACCUACUACCCUCA
pre-steady-state target cleavage rate [1]: 0.22 ± 0.024 | pre-steady-state target cleavage rate [2]: 0.00445 ± 0.0021

GGAGACGUUACUAUACAACCAACUACCUCA
pre-steady-state target cleavage rate [1]: 0.0041 ± 0.002 | pre-steady-state target cleavage rate [2]: 0.00407 ± 0.0025

GGAGACCAUCUAUACAACCUACUACCUCA
pre-steady-state target cleavage rate [1]: 0.112 ± 0.013 | pre-steady-state target cleavage rate [2]: 0.00903 ± 0.0054

GGAGACCUAUGAUAUGAACCUACUACCCCA
pre-steady-state target cleavage rate [1]: < 0.0001 | pre-steady-state target cleavage rate [2]: < 0.0001

GGAGAGGAUACUAUACAACUUACUACCUCA
pre-steady-state target cleavage rate [1]: 0.0186 ± 0.0027 | pre-steady-state target cleavage rate [2]: 0.0083 ± 0.0042

GGAGACCUUACUAGUACAACCUACUACCUCA
pre-steady-state target cleavage rate [1]: 0.0945 ± 0.0095 | pre-steady-state target cleavage rate [2]: 0.00695 ± 0.0046

GGAGUGGAAACUAUACAACCUAGUACCUCA
pre-steady-state target cleavage rate [1]: 0.055 ± 0.021 | pre-steady-state target cleavage rate [2]: 0.00276 ± 0.0018

GGAGACCUAACUAUACAACGUAGUACCUCA
pre-steady-state target cleavage rate [1]: 0.00851 ± 0.0056 | pre-steady-state target cleavage rate [2]: 0.00322 ± 0.0027

GGAGACCUAACUCAUACAACCUACUACCUCA
pre-steady-state target cleavage rate [1]: 0.0742 ± 0.033 | pre-steady-state target cleavage rate [2]: 0.0159 ± 0.0089

GGAGACCAUACUAUACAACCUACUACGUGA
pre-steady-state target cleavage rate [1]: 0.115 ± 0.024 | pre-steady-state target cleavage rate [2]: 0.0051 ± 0.0028

GGAGACCAUACUAUACAUCCUACUACCUCA
pre-steady-state target cleavage rate [1]: 0.302 ± 0.025 | pre-steady-state target cleavage rate [2]: 0.00918 ± 0.0027

GGAGUGGAAACUAUACAACCUACUACGUCA
pre-steady-state target cleavage rate [1]: 0.0633 ± 0.012 | pre-steady-state target cleavage rate [2]: 0.00326 ± 0.0026

GGAGAGGAUUGAAUACAACCUACUACCUCA
pre-steady-state target cleavage rate [1]: 0.0664 ± 0.0088 | pre-steady-state target cleavage rate [2]: 0.00721 ± 0.0044

GGAGACCUAACAUACAACCUACUACCUCA
pre-steady-state target cleavage rate [1]: 0.0208 ± 0.009 | pre-steady-state target cleavage rate [2]: 0.0097 ± 0.005

GGAGACCUAUCUAAACAACCUACUACCUCA
pre-steady-state target cleavage rate [1]: 0.0794 ± 0.014 | pre-steady-state target cleavage rate [2]: 0.00381 ± 0.0037

GGAGACGAUACUAUACAACCUUCUACCUCA
pre-steady-state target cleavage rate [1]: 0.0098 ± 0.0026 | pre-steady-state target cleavage rate [2]: 0.00729 ± 0.0029

GGAGACCUAACUAUACAAGCUACUACCUGA
pre-steady-state target cleavage rate [1]: 0.235 ± 0.043 | pre-steady-state target cleavage rate [2]: 0.00345 ± 0.003

GGAGACCUAUGAAGUACAACCUACUACCUCA
pre-steady-state target cleavage rate [1]: 0.00594 ± 0.0028 | pre-steady-state target cleavage rate [2]: 0.00479 ± 0.0035

GGAGUGGAUAGUAUACAACCAACUACCUCA
pre-steady-state target cleavage rate [1]: 0.0064 ± 0.0029 | pre-steady-state target cleavage rate [2]: 0.00306 ± 0.0018

GGAGACGAUAGUUUACAACCUACUACCUCA
pre-steady-state target cleavage rate [1]: 0.129 ± 0.01 | pre-steady-state target cleavage rate [2]: 0.0165 ± 0.0088

GGAGACGAUACUAUAGAACCUACUACGUCA
pre-steady-state target cleavage rate [1]: 0.0644 ± 0.013 | pre-steady-state target cleavage rate [2]: 0.002 ± 0.0014

GGAGACGAUACUAUACAACGUACUACCUCA
pre-steady-state target cleavage rate [1]: 0.0266 ± 0.0047 | pre-steady-state target cleavage rate [2]: 0.00525 ± 0.0016

GGAGUGGAUACUAUUCAAGCUACUACCUCA
pre-steady-state target cleavage rate [1]: 0.221 ± 0.013 | pre-steady-state target cleavage rate [2]: 0.0053 ± 0.0025
